From PubChem BioAssay AID504895 (National Center for Advancing Translational Sciences (NCATS), 2011)
Results filed as inconclusive are left out. A number with no mark means an inactive call. The source made the active and inactive calls. The call rests on the fitted dose curve; in most records, active means well fitted curve in the direction sought with a large enough effect; inconclusive means small, poorly fitted or top-dose-only effect, or another doubt; inactive means no such curve, though single readings can be large or run the other way.

The compounds below were run against Protein phosphatase EYA2 (Homo sapiens) (UniProt O00167) (assay: Inhibitors of Eya2ED: Hit Confirmation in Primary Screen). Conditions: Recombinant Eya2ED, OMFP fluorescence phosphatase assay; series mostly up to 76.9 µM; activity change, negative = inhibition: at the top concentration.
Excerpt: The Eya proteins (Eya1-4) were originally identified as essential co-activators of the Six1 transcription factor. […] Knockdown of Six1 decreases cancer cell proliferation and metastases in several different cancer models. […] A fluorescence-based HTS assay has been perfomed against the Molecular Libraries Small Molecule Repository (MLSMR) and has the AID 488837 in this database. After completion of the primary screen, hits were re-ordered and tested again in the primary screen in a 12 point titration. NIH Chemical Genomics Center [NCGC] NIH Molecular Libraries Probe Centers Network [MLPCN] MLPCN Grant: DA030559-01 Assay Submitter (PI): Rui Zhao, University of Colorado, Denver
The Eya2 enzyme was kindly provided by the laboratory of Dr. Rui Zhao. The 3-O-methyl-fluorescein phosphate (OMFP) substrate and all buffer reagents were purchased from Sigma Aldrich. qHTS Assay Setup: 1. Buffer- 50 mM HEPES pH 7.5, 50 mM NaCl, 5 uM MgCl2, 0.05% BSA, 1 mM DTT. 2. OMFP Stock- 10 mM solution prepared in 100% DMSO and stored in single use aliquots at -20C. Assay Procedure- 1. Dispense 1.5 ul per well of Eya2 at 0.2 uM in black medium binding 1536 well Greiner plate 2. Transfer 23 nl of compound and control compound (EGTA) to plate 3. Incubate at ambient for 10 minutes 4. Dispense 1.5 ul per well of OMFP at 50 uM 5. Incubate at ambient for 10 minutes 6. Read on ViewLux using Excitation = 485 nm, Emission = 525 nm

Sequence of Protein phosphatase EYA2 (Homo sapiens) (O00167 whole entry, looked up): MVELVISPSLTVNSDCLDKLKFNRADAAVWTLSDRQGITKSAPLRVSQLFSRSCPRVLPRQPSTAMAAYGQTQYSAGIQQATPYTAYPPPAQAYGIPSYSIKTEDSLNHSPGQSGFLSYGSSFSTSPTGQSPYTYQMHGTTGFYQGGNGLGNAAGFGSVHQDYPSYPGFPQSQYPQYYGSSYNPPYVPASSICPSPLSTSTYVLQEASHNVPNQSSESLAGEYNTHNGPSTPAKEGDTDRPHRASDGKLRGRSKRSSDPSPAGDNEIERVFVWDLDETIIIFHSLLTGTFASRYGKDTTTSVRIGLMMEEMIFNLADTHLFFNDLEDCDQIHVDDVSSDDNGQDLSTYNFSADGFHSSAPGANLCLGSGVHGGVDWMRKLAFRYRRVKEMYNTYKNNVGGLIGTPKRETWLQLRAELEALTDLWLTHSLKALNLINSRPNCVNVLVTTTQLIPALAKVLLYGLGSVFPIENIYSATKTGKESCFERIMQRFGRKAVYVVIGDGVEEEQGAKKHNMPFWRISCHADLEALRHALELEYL

Question: COc1ccc(-c2nnn(-c3cc(Cl)cc(Cl)c3)c2N)cc1 was tested. Which “activity change, negative = inhibition” value did it give?
Answer: Its value is -11.3%.

Question: How did the “activity change, negative = inhibition” value turn out when Cc1nn(C)c(C)c1NC(=O)Nc1ccc(Cl)c(Cl)c1 was run?
Answer: The value was -26.5%.

Question: Which “activity change, negative = inhibition” value does the source give for CC(=O)c1ccc(NC(=O)C2(c3ccccc3)CC2(Cl)Cl)cc1 (stereo not given) here?
Answer: Its value is -1.93%.

Question: NC(=O)C1CCN(CC(=O)Nc2ccc3c(c2)OCCO3)CC1 was tested. Which “activity change, negative = inhibition” value did it give?
Answer: The value was -18.7%.

Question: For CN(CCCC(=O)N1CCN(c2ncccn2)CC1)S(=O)(=O)c1ccc(F)cc1, which “activity change, negative = inhibition” value is on record?
Answer: The value was -1.76%.

Question: How did the “activity change, negative = inhibition” value turn out when CC(C1CC1)N(C(=O)c1ccccc1O)c1ccccc1 (stereo not given) was run?
Answer: Its value is -16.4%.

Question: How did the “activity change, negative = inhibition” value turn out when COc1cccc(-c2cc(C(F)(F)F)nc(N3CCN(c4ccccc4)CC3)n2)c1 was run?
Answer: The value was -0.431%.

Question: Which “activity change, negative = inhibition” value does the source give for O=C(N/N=C/c1ccc(Sc2ccccn2)o1)c1cc2ccccc2cc1O here?
Answer: The value was -21.1%.

Question: With NC(=O)Nc1ccc(C(=O)OCC(=O)NC2CCCCC2)cc1 as the compound, how does the “activity change, negative = inhibition” value read?
Answer: Its value is 6.46%.

Question: For O=C(N/N=C\c1ccc(Sc2ccccn2)o1)c1cccc(Br)c1, which Potency is on record?
Answer: The Potency was 1840 nM (active).

Question: With O=C1/C(=C/c2cccs2)N=C(c2cccs2)N1Nc1ccccc1 as the compound, how does the “activity change, negative = inhibition” value read?
Answer: The value was -17.4%.

Question: With Cc1cc(C)n(C(=O)COc2ccccc2[N+](=O)[O-])n1 as the compound, how does the “activity change, negative = inhibition” value read?
Answer: Its value is -7.27%.

Question: Which “activity change, negative = inhibition” value does the source give for COC(=O)/C=C1\NCCNC1=O here?
Answer: Its value is -20.2%.

Question: How did the “activity change, negative = inhibition” value turn out when CC(C)(C)OC(=O)NCCCCCc1nnc(SCc2ccccc2F)o1 was run?
Answer: Its value is -47%.

Question: O=C(COC(=O)c1cccnc1Cl)Nc1cc(S(=O)(=O)N2CCCCCC2)ccc1Cl was tested. Which “activity change, negative = inhibition” value did it give?
Answer: Its value is -28.3%.

Question: With O=C(Cn1cccc(C(F)(F)F)c1=O)c1ccc(Cl)cc1 as the compound, how does the “activity change, negative = inhibition” value read?
Answer: Its value is -15.3%.

Question: Which “activity change, negative = inhibition” value does the source give for Cc1cccc(-n2c(-c3csc(C(C)C)c3)n[nH]c2=S)c1 here?
Answer: The value was -18.6%.

Question: Which “activity change, negative = inhibition” value does the source give for COC(=O)C1=C(C)Nc2ncnn2C1c1ccco1 (stereo not given) here?
Answer: The value was -29.7%.

Question: For O=C(CSc1c2c(nc3cc(Cl)ccc13)CCCC2)NCc1ccco1, which “activity change, negative = inhibition” value is on record?
Answer: Its value is -28%.

Question: COc1ccc(CCN=C(C)C2=C(O)C(c3ccccc3)OC2=O)cc1OC (stereo not given) was tested. Which “activity change, negative = inhibition” value did it give?
Answer: The value was 1.2%.

Question: With COc1ccc(Cl)cc1CSc1ncn[nH]1 as the compound, how does the “activity change, negative = inhibition” value read?
Answer: The value was -42.2%.

Question: With CCOC(=O)C1CCCN(Cc2cc(Br)c(OC)cc2OC)C1 (stereo not given) as the compound, how does the “activity change, negative = inhibition” value read?
Answer: Its value is -24.3%.

Question: With CC(=O)c1c(C)[nH]c(C(=O)COC(=O)COc2ccccc2)c1C as the compound, how does the “activity change, negative = inhibition” value read?
Answer: The value was 16%.

Question: How did the “activity change, negative = inhibition” value turn out when CCOc1ccccc1N(CC(=O)Nc1cc(OC)ccc1OC)S(C)(=O)=O was run?
Answer: Its value is 11.2%.

Question: Cc1nnc(SC(C)C(=O)Nc2ccc3ccccc3c2)[nH]c1=O (stereo not given) was tested. Which “activity change, negative = inhibition” value did it give?
Answer: Its value is 2.55%.

Question: How did the “activity change, negative = inhibition” value turn out when COc1ccc(-c2noc(CCC(=O)NC3CCCCC3)n2)cc1OC was run?
Answer: The value was -5.13%.

Question: Which “activity change, negative = inhibition” value does the source give for O=C(CCc1nc2ccccc2s1)NCc1ccccc1F here?
Answer: The value was 7.84%.

Question: How did the “activity change, negative = inhibition” value turn out when CCCc1nnc(SCc2ccc(C(=O)OC)o2)n1N was run?
Answer: The value was 7.95%.

Question: For O=C(NC1CCCCC1)c1cc2nc3c(c(C(F)(F)F)n2n1)CCCC3, which “activity change, negative = inhibition” value is on record?
Answer: Its value is -7.99%.

Question: How did the “activity change, negative = inhibition” value turn out when O=C(c1ccccc1Cl)N1CCN(C(=O)C2CCCO2)CC1 (stereo not given) was run?
Answer: The value was -18.2%.

Question: With CCOc1cc(C)c(Cl)cc1S(=O)(=O)NCc1ccco1 as the compound, how does the “activity change, negative = inhibition” value read?
Answer: The value was 7.89%.

Question: For O=C(C[C@H]1C/C=C/CC[C@H](Cc2ccc(F)cc2)C(=O)O[C@H](c2ccccc2)CNC1=O)NCCO, which “activity change, negative = inhibition” value is on record?
Answer: The value was -32.4%.

Question: How did the “activity change, negative = inhibition” value turn out when N#Cc1ccccc1NC(=O)CSC1=Nc2ccccc2C2CC=NN12 (stereo not given) was run?
Answer: The value was -26.1%.

Question: With O=C(NN=Cc1ccccc1Cl)c1ccc(-n2cnnn2)cc1 as the compound, how does the “activity change, negative = inhibition” value read?
Answer: The value was 0.806%.

Question: Which “activity change, negative = inhibition” value does the source give for CN1CC[n+]2cnc3ccccc3c21 here?
Answer: The value was -18.8%.

Question: O=C(CCCC(=O)N(CC(=O)NC1CCCCC1)c1ccccc1F)Nc1ccccn1 was tested. Which “activity change, negative = inhibition” value did it give?
Answer: Its value is -0.931%.

Question: How did the “activity change, negative = inhibition” value turn out when O=C(NC(=S)Nc1ccccc1N1CCCCC1)c1ccc(F)cc1Cl was run?
Answer: The value was -8.89%.

Question: O=C(COC(=O)c1cc(Cl)ccc1Cl)NC1CCCC1 was tested. Which “activity change, negative = inhibition” value did it give?
Answer: The value was -18%.

Question: How did the “activity change, negative = inhibition” value turn out when O=C(NN=C1CCCC1)c1[nH]c2ccc(Br)cc2c1-c1ccccc1 was run?
Answer: Its value is -22.3%.

Question: For CCN(C(=O)COC(=O)c1cc(OC)c(OC)cc1[N+](=O)[O-])C1CCS(=O)(=O)C1 (stereo not given), which “activity change, negative = inhibition” value is on record?
Answer: Its value is 8.87%.
